# Assay results published in the supplement of paper PMC10849652.
# Targets with a hit are over-represented here; the source holds about 8,800 in all. About 0.5% of all pairs of compound and target were hits. A number with no mark means an inactive call.
# Legend:
# Assay in all cases: log2 fold change, soluble protein after heating vs DMSO (PISA); higher = thermal stabilisation; K562 lysate, 10 uM; active = over 0.2 and 3.5 SD of the protein, either way, in both replicates (recomputed)
# lapatinib = compound: CS(=O)(=O)CCNCc1ccc(-c2ccc3ncnc(Nc4ccc(OCc5cccc(F)c5)c(Cl)c4)c3c2)o1 [lapatinib]
# Outline: (§1)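 Thermal stability, expressed as log-two fold change relative to solvent controls, is given from duplicates. Crude K562 extract in PBS pH 7.4 with 1 mM MgCl2, at 1 mg/mL protein, was treated with 10 μM compound for 30 min and heated in aliquots for 3 min across 48°C-58°C. After pooling, adjustment to 0.5% NP-40 at 4°C and centrifugation at 21,000xg for 90 min, supernatant protein was measured by TMTpro 16plex LC-MS/MS with channel sums equalised.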
# pictilisib = compound: CS(=O)(=O)N1CCN(Cc2cc3nc(-c4cccc5[nH]ncc45)nc(N4CCOCC4)c3s2)CC1 [pictilisib]
# Outline: as §1
# crizotinib = compound: C[C@@H](Oc1cc(-c2cnn(C3CCNCC3)c2)cnc1N)c1c(Cl)ccc(F)c1Cl [crizotinib]
# Outline: as §1
# [1] = compound: C[C@H](C1=CC=C(C=C1)C(=O)NC2=C3C=CNC3=NC=C2)N
# Outline: as §1
# duvelisib = compound: C[C@H](Nc1ncnc2nc[nH]c12)c1cc2cccc(Cl)c2c(=O)n1-c1ccccc1 [duvelisib]
# Outline: as §1
# gandotinib = compound: Cc1cc(Nc2cc(CN3CCOCC3)c3nc(C)c(Cc4ccc(Cl)cc4F)n3n2)n[nH]1 [gandotinib]
# Outline: as §1
# tozasertib = compound: Cc1cc(Nc2cc(N3CCN(C)CC3)nc(Sc3ccc(NC(=O)C4CC4)cc3)n2)n[nH]1 [tozasertib]
# Outline: as §1
# doramapimod = compound: Cc1ccc(-n2nc(C(C)(C)C)cc2NC(=O)Nc2ccc(OCCN3CCOCC3)c3ccccc23)cc1 [doramapimod]
# Outline: as §1
# bafetinib = compound: Cc1ccc(NC(=O)c2ccc(CN3CC[C@H](N(C)C)C3)c(C(F)(F)F)c2)cc1Nc1nccc(-c2cncnc2)n1 [bafetinib]
# Outline: as §1
# [2] = compound: Cc1cccc(CC(=O)N2CCc3c2ccc(-c2cn(C)c4ncnc(N)c24)c3F)n1
# Outline: as §1
# UniProt Q9H4L7, sequence (Q9H4L7 whole entry, looked up): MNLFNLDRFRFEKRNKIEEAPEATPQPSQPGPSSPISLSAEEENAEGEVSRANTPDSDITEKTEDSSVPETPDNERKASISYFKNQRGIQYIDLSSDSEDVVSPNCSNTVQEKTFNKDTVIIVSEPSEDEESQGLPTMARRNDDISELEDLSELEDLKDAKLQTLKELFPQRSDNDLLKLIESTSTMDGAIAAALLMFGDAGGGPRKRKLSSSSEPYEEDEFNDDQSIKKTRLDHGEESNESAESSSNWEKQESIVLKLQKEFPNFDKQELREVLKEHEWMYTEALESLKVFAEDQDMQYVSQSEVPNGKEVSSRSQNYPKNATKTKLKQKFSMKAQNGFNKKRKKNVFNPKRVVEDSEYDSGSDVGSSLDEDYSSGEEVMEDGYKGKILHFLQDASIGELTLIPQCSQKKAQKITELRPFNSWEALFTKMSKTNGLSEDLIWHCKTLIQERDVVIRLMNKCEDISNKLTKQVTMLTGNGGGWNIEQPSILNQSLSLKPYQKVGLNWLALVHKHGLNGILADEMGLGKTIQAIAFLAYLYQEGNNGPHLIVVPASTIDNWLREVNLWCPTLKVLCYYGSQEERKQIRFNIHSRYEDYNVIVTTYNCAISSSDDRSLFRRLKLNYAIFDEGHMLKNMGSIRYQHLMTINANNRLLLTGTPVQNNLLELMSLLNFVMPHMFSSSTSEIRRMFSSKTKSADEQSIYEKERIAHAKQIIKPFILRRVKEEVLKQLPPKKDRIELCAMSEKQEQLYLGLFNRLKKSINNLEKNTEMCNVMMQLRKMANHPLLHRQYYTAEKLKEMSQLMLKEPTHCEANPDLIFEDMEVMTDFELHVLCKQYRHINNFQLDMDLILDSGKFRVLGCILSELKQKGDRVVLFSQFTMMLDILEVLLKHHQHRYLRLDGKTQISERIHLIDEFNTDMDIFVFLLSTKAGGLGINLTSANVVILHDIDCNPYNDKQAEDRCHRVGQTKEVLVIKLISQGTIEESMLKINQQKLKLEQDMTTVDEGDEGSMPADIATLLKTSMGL
# UniProt Q8NEM2, sequence (Q8NEM2 whole entry, looked up): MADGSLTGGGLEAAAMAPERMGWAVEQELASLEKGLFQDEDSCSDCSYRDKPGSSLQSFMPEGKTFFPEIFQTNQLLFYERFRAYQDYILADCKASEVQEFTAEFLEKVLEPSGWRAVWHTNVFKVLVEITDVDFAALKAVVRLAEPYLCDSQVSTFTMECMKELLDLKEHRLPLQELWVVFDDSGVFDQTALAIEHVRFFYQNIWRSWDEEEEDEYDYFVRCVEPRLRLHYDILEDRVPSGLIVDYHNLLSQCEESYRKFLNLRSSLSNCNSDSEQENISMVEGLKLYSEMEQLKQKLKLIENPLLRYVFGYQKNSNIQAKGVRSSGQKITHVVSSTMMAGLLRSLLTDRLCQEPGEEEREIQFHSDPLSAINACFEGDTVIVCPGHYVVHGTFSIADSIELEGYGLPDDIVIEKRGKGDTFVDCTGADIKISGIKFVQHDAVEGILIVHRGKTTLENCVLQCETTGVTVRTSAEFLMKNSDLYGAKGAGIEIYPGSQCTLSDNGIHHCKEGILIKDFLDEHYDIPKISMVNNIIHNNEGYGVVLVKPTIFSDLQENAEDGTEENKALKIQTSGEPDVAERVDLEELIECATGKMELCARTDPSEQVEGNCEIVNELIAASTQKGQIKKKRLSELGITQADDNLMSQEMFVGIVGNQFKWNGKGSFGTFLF
# UniProt Q15208, sequence (Q15208 whole entry, looked up): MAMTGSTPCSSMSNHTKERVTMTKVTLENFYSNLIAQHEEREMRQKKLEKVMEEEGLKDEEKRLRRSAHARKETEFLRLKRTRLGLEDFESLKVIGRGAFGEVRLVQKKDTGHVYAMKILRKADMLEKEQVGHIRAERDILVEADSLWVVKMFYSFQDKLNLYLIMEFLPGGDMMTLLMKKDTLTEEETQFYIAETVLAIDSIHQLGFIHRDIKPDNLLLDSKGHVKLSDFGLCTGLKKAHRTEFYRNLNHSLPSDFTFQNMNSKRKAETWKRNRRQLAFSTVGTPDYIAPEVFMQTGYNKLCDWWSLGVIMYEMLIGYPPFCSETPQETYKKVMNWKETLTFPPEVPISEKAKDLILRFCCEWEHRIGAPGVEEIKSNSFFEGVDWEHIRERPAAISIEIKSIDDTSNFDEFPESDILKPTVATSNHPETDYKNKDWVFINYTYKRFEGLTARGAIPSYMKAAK
# UniProt O43805, sequence (O43805 whole entry, looked up): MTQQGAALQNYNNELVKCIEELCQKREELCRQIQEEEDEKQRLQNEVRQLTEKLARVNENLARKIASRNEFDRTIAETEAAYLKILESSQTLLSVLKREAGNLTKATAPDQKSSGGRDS
# UniProt P10124, sequence (P10124 whole entry, looked up): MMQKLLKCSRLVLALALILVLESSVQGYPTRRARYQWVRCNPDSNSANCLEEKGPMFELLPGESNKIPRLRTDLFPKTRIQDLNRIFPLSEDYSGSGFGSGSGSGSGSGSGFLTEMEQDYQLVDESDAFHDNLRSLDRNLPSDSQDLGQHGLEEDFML
# UniProt Q9BWW4, sequence (Q9BWW4 whole entry, looked up): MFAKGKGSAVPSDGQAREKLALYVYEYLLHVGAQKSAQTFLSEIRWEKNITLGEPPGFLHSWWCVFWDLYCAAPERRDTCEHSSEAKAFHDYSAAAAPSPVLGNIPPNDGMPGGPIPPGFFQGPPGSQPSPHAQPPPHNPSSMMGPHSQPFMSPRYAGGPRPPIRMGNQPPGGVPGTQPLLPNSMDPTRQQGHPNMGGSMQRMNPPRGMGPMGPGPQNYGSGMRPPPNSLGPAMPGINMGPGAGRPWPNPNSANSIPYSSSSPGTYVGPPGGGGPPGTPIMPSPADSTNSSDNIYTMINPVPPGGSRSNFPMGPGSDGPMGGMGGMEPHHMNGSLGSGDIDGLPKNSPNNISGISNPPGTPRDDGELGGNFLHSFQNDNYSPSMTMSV
# UniProt Q96SB4, sequence (Q96SB4 whole entry, looked up): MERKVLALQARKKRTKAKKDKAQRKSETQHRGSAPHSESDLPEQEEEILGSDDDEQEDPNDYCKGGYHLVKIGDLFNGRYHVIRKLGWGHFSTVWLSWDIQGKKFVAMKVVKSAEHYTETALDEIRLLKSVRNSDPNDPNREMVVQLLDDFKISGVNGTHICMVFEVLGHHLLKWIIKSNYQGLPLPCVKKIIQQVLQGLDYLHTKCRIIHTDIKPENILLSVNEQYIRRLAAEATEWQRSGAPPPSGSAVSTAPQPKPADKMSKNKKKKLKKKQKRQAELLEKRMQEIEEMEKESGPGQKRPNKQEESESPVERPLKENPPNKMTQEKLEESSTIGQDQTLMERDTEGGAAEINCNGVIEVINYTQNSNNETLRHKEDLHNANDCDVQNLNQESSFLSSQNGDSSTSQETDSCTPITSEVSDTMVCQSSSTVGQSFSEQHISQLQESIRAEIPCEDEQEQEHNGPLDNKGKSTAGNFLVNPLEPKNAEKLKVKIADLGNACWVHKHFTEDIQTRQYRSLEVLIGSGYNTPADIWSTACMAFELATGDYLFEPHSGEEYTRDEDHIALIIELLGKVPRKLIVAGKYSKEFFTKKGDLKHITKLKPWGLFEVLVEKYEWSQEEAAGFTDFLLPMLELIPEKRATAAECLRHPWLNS
# UniProt Q16629, sequence (Q16629 whole entry, looked up): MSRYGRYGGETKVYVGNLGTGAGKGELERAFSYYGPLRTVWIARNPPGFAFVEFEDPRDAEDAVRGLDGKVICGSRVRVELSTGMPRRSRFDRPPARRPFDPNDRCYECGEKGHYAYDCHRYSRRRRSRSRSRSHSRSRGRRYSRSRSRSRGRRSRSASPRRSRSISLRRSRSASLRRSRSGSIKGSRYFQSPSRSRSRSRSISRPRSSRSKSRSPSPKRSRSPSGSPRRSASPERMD
# UniProt Q14849, sequence (Q14849 whole entry, looked up): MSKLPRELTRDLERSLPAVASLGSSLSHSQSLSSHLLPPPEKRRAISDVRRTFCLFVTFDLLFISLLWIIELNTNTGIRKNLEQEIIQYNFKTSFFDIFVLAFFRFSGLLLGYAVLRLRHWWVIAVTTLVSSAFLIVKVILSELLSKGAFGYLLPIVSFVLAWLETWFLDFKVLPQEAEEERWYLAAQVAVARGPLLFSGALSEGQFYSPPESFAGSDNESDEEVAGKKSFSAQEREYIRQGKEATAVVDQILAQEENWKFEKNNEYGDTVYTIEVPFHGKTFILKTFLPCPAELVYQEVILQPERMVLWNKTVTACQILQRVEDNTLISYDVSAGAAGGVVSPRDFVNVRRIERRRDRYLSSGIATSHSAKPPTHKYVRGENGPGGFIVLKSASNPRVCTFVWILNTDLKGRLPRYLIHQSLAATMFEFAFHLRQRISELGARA
# UniProt Q15633, sequence (Q15633 whole entry, looked up): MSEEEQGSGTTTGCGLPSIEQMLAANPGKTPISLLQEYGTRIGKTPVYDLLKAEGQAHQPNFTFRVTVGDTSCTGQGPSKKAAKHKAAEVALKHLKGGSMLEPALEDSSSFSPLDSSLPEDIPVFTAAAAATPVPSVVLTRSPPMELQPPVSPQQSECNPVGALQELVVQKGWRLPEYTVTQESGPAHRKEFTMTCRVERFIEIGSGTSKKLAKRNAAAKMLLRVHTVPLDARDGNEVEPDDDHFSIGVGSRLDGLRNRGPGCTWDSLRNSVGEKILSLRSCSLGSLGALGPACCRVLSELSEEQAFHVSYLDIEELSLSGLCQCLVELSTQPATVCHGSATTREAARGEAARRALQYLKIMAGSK
# UniProt Q96EX1, sequence (Q96EX1 whole entry, looked up): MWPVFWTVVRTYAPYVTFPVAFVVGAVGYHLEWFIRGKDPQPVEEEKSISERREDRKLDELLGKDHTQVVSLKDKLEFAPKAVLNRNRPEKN
# UniProt P19623, sequence (P19623 whole entry, looked up): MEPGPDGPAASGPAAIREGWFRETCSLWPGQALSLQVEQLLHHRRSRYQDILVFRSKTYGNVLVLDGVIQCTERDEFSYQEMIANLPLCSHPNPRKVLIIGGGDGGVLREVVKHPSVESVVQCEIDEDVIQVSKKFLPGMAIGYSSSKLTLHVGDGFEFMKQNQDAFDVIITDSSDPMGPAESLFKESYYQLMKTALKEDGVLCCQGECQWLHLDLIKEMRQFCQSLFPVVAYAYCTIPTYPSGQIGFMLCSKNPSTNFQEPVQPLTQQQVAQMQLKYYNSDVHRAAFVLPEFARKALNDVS
Target,log2 fold change (lapatinib),log2 fold change (pictilisib),log2 fold change (crizotinib),log2 fold change [1],log2 fold change (duvelisib),log2 fold change (gandotinib),log2 fold change (tozasertib),log2 fold change (doramapimod),log2 fold change (bafetinib),log2 fold change [2]
SMG6 (UniProt Q86US8),0.009,-0.032,0.028,-0.097,-0.1,0.025,-0.096,0.051,-0.049,0.039
SMC3 (UniProt Q9UQE7),0.007,0.006,0.011,0.037,-0.01,-0.013,0.001,-0.007,-0.021,-0.012
SRPK1 (UniProt Q96SB4),-0.006,0.008,-0.089,0.1,0.025,0.17,-0.016,0.233,-0.028,-0.054
SPC25 (UniProt Q9HBM1),0.029,0.029,0.001,-0.01,-0.021,-0.007,-0.013,-0.005,-0.031,0.011
SMAD2 (UniProt Q15796),-0.006,-0.042,-0.055,-0.073,-0.066,-0.006,-0.027,-0.025,-0.005,0.06
SHCBP1 (UniProt Q8NEM2),0.061,0.046,-0.029,-0.043,0.028,-0.031,0.059,0.028,-0.073,0.078
STK38 (UniProt Q15208),-0.024,0.061,0.001,0.017,0.017,0.159,0.029,-0.001,-0.104,-0.071
SMARCAD1 isoform 2 (UniProt Q9H4L7),-0.005,-0.015,-0.073,-0.019,-0.013,-0.044,0.018,0.003,-0.045,0.008
SSNA1 (UniProt O43805),0.012,-0.015,0.138,0.003,-0.038,0.061,0.045,0.019,-0.014,-0.034
SOX5 (UniProt P35711),0.137,-0.019,0.006,0.007,-0.073,0.06,-0.017,0.026,-0.235,0.007
TANGO6 (UniProt Q9C0B7),-0.054,-0.002,-0.065,-0.102,0.005,0.037,-0.023,0.014,-0.064,0.115
SRM (UniProt P19623),-0.015,-0.013,-0.048,-0.032,0.716 (active),-0.036,0.01,-0.017,-0.009,-0.033
TAPT1 (UniProt Q6NXT6),-0.007,0.025,-0.044,-0.196,0.012,0.057,0.031,0.024,0.01,0.093
SPATS2 (UniProt Q86XZ4),0.027,-0.119,0.09,-0.016,0.048,0.145,-0.062,-0.126,-0.206,-0.164
SP1 (UniProt P08047),0.077,0.009,0.022,-0.024,-0.063,0.056,-0.049,0.095,-0.027,0.031
SRSF2 (UniProt Q01130),0.015,-0.005,0.006,-0.299 (active),0.061,0.079,0.026,0.05,-0.016,0.109
SNW1 (UniProt Q13573),0.019,-0.002,0.002,0.155,-0.018,-0.037,-0.01,-0.002,-0.002,-0.007
SLC30A9 (UniProt Q6PML9),-0.007,-0.054,-0.043,-0.423,0.048,0.008,-0.003,0.036,-0.161,0.312 (active)
SLC19A1 (UniProt P41440),-0.055,0.005,-0.002,-0.203 (active),-0.037,0.148,-0.021,0.004,-0.053,0.07
SHKBP1 (UniProt Q8TBC3),-0.027,-0.045,-0.009,-0.045,0.055,0.034,-0.009,0.005,-0.04,0.055
SORBS3 (UniProt O60504),0.072,0.007,-0.002,0.006,-0.127,0.024,-0.012,-0.019,-0.032,0.025
SSBP3 (UniProt Q9BWW4),0.039,-0.158,0.018,-0.014,0.019,-0.019,-0.041,0.014,-0.06,0.029
SRSF7 (UniProt Q16629),-0.061,0.075,0.084,-0.218 (active),0.058,0,0.036,-0.01,0.05,0.194
TANK (UniProt Q92844),0.038,-0.03,0.27,0.021,-0.026,0.141,0.108,-0.038,0.023,-0.162
TARBP2 (UniProt Q15633),0.035,-0.098,-0.092,0.001,0.07,-0.08,-0.057,0.028,-0.028,0.022
STIM1 (UniProt Q13586),-0.056,-0.028,-0.053,0.145,-0.007,-0.095,0.032,0.044,-0.056,-0.037
SRGN (UniProt P10124),0.016,-0.181,-0.054,-0.046,0.019,-0.097,0.008,-0.071,-0.17,0.192
SMIM12 (UniProt Q96EX1),0.014,0.022,-0.024,0.417 (active),-0.061,-0.191,-0.009,0.077,-0.083,-0.153
TAF1B (UniProt Q53T94),0.012,0.062,-0.036,-0.058,0.34,-0.157,0.304,0.017,-0.004,0.134
STARD3 isoform 3 (UniProt Q14849),-0.094,-0.087,-0.024,-0.072,-0.005,0.027,-0.075,0.021,-0.209,0.084
